Test results from PubChem BioAssay (Tox21).
Records with an inconclusive call do not appear. The source made the active and inactive calls. Unless noted, calls follow the shape of the dose curve; as a rule, active = well fitted curve in the direction sought with a large enough effect in the repeat runs; inconclusive = weak or mixed curves; inactive = no such curve, though single readings can be large; an effect the other way counts as inactive or inconclusive.

What was measured:
[1] = molecular target: Thyrotropin receptor (Homo sapiens) (UniProt P16473); assay: qHTS assay to identify small molecule antagonists of the thyroid stimulating hormone receptor (TSHR) signaling pathway (AID 1259385; calls by dose curve; also: nearly all actives have a fitted effect of over 20% in size; also: potency is read from the fitted curve at half-maximal effect)
Method in brief: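 TSHR-HEK293 cells (800/well) plated 18 h, then compounds with Ro20-1724 and TSH at 1.5 ng/mL final, 30 min at room temperature. cAMP quantified by HTRF (cAMP-d2/anti-cAMP-cryptate, 1 h); 15 concentrations in triplicate.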

[2] = qHTS assay to identify small molecule agonists of the estrogen receptor alpha (ER-alpha) signaling pathway in the presence of an antagonist - cell viability counter screen (AID 1259386);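 also: series mostly up to about 92 µM; cells exposed to compounds for 22 h at 37 °C before the viability read; nearly all actives have a fitted effect of over 30% in size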
Method in brief: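 Read-out: CellTiter-Fluor fluorescence after 1hr reagent incubation, measured in the same wells as the luciferase readout. VM7Luc4E2 cells were exposed to 15 compound concentrations with 10.0nM ICI-182,780 for 22hr at 37C.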

[3] = molecular target: Progesterone receptor (Homo sapiens) (UniProt P06401); assay: qHTS assay to identify small molecule agonists of the progesterone receptor (PR) signaling pathway (AID 1346784; calls by dose curve; also: nearly all actives have a fitted effect of over 30% in size)
Method in brief: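 HEK 293T PR-UAS-bla reporter cells, 2% charcoal-stripped FBS; 6 hr settle at 37C/5% CO2, compound (DMSO) 16 hr, LiveBLAzer B/G FRET substrate 2 hr RT, fluorescence intensity read.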

[4] = molecular target: Progesterone receptor (Homo sapiens) (UniProt P06401); assay: qHTS assay to identify small molecule antagonists of the progesterone receptor (PR) signaling pathway (AID 1346795; active = well fitted inhibition curve with a large enough effect in the signal ratio in the repeat runs, not every such curve was filed as active; the % refers to the signal ratio; also: potency is read from the fitted curve at half-maximal effect)
Method in brief: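 Beta-lactamase reporter, HEK293T PR-UAS-bla line; 2% charcoal-stripped FBS; 6 hr pre-incubation, 37C/5% CO2. Compound + R5020 1 nM final, 16 hr. LiveBLAzer B/G FRET substrate, 2 hr RT; fluorescence intensity read.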

[5] = qHTS assay to identify small molecule antagonists of the progesterone receptor (PR) signaling pathway - cell viability counter screen (AID 1346798); also: series mostly up to about 92 µM; nearly all actives have a fitted effect of over 50% in size
Method in brief: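 Luminescence readout (CellTiter-Glo, 30 min, RT) of viability in PR-UAS-bla HEK293T cells exposed to compound and R5020 agonist for 16 hr at 37C, 5% CO2; run in the same wells as the beta-lactamase reporter read.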

[6] = qHTS assay to identify small molecule agonists of the progesterone receptor (PR) signaling pathway - cell viability counter screen (AID 1346799; calls by dose curve; also: nearly all actives have a fitted effect of over 45% in size; also: potency is read from the fitted curve at half-maximal effect)
Method in brief: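 HEK293T PR-UAS-bla, 3,000 cells/well, 2% charcoal-stripped FBS; 6 h settle, compound 16 h at 37C/5% CO2; LiveBLAzer 2 h RT, then CellTiter-Glo 30 min RT, luminescence read.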

[7] = qHTS assay to identify small molecule antagonists of the TGF-beta/Smad signaling pathway - cell viability counter screen (AID 1346824); also: nearly all actives have a fitted effect of over 50% in size
Method in brief: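 SBE-bla HEK 293T cells, incubated overnight, then compound plus 0.25 ng/mL TGF-beta1 (stock added) for 5 hr at 37 C. Viability was read in the same wells by CellTiter-Glo luminescence after 30 min at room temperature.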

[8] = qHTS assay to identify small molecule agonists of the TGF-beta/Smad signaling pathway - cell viability counter screen (AID 1346829); also: top concentration of the series differs between compounds; nearly all actives have a fitted effect of over 45% in size
Method in brief: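 Here the cytotoxicity of library compounds is measured in SBE-bla HEK 293T cells treated for 5 hr, using CellTiter-Glo added to wells already read for the beta-lactamase reporter.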

[9] = molecular target: Thyrotropin-releasing hormone receptor (Homo sapiens) (UniProt P34981); assay: qHTS assay to identify small molecule antagonists of the thyrotropin-releasing hormone receptor (TRHR) signaling pathway (AID 1346877; active = well fitted inhibition curve with a large enough effect in the repeat runs, not every such curve was filed as active; also: series mostly up to about 51 µM)
Method in brief: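 HEK293/TRHR cells, 18 h, 37 °C; Ca2+ dye 2 h; cpd 5 min RT; TRH 1 nM final; fluorescence read 3 min, 1 s intervals; 15 concs, triplicate.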

[10] = qHTS assay to identify small molecule agonists of the TGF-beta/Smad signaling pathway (AID 1346859; active = well fitted activation curve with a large enough effect in the signal ratio in the repeat runs, not every such curve was filed as active; the % refers to the signal ratio; also: series mostly up to about 77 µM)
Method in brief: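 Read-out: fluorescence at 460 and 530 nm (405 nm excitation) after a 2 hr room-temperature incubation with beta-lactamase FRET substrate. SBE-bla HEK 293T cells had been treated with test compounds for 5 hr at 37 C.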
% is scaled to controls: 0 for no effect and ±100 for the full control effect.

Thyrotropin-releasing hormone receptor (Homo sapiens), sequence (P34981 whole entry, looked up): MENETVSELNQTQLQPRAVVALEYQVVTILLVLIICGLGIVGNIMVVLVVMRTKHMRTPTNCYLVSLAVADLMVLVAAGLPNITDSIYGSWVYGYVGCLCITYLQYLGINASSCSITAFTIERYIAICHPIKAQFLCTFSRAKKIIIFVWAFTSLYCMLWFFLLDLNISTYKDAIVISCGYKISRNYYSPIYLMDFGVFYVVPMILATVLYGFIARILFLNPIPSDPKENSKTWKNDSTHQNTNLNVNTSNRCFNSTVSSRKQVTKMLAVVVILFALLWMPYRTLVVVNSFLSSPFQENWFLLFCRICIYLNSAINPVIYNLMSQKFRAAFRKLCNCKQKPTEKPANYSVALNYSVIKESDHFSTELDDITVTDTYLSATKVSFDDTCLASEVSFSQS
Thyrotropin receptor (Homo sapiens), sequence (P16473 whole entry, looked up): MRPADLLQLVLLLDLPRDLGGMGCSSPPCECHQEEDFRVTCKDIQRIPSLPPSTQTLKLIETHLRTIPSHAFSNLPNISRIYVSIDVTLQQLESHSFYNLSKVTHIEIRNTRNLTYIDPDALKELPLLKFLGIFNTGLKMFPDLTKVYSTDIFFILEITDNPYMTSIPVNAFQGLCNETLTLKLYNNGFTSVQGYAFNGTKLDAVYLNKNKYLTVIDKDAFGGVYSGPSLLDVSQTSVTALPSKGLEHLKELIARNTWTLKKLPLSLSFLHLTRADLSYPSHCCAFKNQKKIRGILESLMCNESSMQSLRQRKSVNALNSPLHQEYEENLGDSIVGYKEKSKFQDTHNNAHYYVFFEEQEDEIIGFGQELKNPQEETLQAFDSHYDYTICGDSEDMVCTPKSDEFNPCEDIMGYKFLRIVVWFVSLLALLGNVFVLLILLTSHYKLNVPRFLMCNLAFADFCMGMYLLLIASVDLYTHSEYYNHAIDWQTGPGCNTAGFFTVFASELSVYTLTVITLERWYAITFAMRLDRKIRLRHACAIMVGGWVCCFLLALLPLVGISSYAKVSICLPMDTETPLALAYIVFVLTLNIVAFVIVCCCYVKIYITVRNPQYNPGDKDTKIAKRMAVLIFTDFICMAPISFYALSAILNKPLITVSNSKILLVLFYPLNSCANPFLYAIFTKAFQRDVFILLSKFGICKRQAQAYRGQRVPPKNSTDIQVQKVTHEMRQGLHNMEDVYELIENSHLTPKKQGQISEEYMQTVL
Progesterone receptor (Homo sapiens), sequence (P06401 whole entry, looked up): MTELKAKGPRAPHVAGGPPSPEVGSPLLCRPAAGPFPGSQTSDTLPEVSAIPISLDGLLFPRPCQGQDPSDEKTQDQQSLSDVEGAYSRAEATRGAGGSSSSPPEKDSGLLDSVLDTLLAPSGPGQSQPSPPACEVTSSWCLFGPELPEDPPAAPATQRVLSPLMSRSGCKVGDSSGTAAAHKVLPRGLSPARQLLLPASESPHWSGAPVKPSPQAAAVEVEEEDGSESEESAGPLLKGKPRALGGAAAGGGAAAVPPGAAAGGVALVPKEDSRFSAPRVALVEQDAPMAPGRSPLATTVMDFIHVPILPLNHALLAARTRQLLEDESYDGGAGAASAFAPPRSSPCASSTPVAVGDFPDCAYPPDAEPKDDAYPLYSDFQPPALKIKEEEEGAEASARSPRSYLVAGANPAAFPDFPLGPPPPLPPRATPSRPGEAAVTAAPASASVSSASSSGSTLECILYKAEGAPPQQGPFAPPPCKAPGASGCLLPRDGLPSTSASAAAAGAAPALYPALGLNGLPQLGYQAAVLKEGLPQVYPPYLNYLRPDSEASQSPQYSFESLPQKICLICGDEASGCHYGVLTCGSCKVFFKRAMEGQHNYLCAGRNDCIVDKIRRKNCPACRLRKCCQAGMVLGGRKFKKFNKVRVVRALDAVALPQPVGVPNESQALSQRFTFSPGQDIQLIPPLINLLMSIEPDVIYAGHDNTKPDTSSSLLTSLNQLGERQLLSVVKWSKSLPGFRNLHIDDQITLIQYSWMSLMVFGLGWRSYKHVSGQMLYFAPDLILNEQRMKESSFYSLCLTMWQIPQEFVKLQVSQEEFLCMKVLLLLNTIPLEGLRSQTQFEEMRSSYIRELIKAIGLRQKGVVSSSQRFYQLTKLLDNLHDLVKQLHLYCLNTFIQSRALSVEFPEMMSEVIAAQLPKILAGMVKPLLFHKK

Nc1ccc(-c2ccc(F)cc2)cc1
active: Potency [4] 6.11 µM
inactive: Potency [1] | Potency [2] | Potency [3] | Potency [5] | Potency [6] | outcome [7] | outcome [8] | outcome [9]

CCCCCCCCNC
inactive: Potency [1] | Potency [2] | Potency [3] | Potency [4] | Potency [5] | Potency [6] | outcome [7] | outcome [8] | outcome [10] | outcome [9]

CC(C)(C)c1ccc(CCC=O)cc1
inactive: Potency [1] | Potency [2] | Potency [3] | Potency [4] | Potency [5] | outcome [7] | outcome [8] | outcome [10] | outcome [9]

Cc1cc(SC2=C(O)C[C@@](CCc3ccc(N)cc3)(C(C)C)OC2=O)c(C(C)(C)C)cc1CO
inactive: Potency [1] | Potency [2] | Potency [3] | Potency [4] | Potency [5] | Potency [6] | outcome [7] | outcome [8] | outcome [9]

OCCOc1cccc(OCCO)c1
inactive: Potency [1] | Potency [2] | Potency [3] | Potency [4] | Potency [5] | Potency [6] | outcome [8] | outcome [9]

CCCC(=O)OCc1ccccc1
inactive: Potency [1] | Potency [2] | Potency [3] | Potency [4] | Potency [5] | outcome [7] | outcome [8] | outcome [10] | outcome [9]

O=C(c1ccco1)N1CCNCC1
inactive: Potency [1] | Potency [2] | Potency [3] | Potency [4] | Potency [5] | Potency [6] | outcome [8] | outcome [10] | outcome [9]

CCCCCCCCCC(C)C=O (stereo not drawn)
active: Potency [6] 43.3 µM
inactive: Potency [1] | Potency [2] | Potency [3] | Potency [4] | Potency [5] | outcome [7] | outcome [8] | outcome [9]

C1CCN(CN2CCCCC2)CC1
inactive: Potency [1] | Potency [2] | Potency [3] | Potency [4] | Potency [5] | Potency [6] | outcome [7] | outcome [8] | outcome [9]

CCCCCCCCCCCCN1CCOCC1
inactive: Potency [1] | Potency [2] | Potency [3] | Potency [4] | Potency [5] | Potency [6] | outcome [8] | outcome [10] | outcome [9]

CCCCCCCCCCCCCCCCN
inactive: Potency [1] | Potency [2] | Potency [3] | Potency [4] | Potency [5] | outcome [7] | outcome [8] | outcome [10] | outcome [9]

CCCCCCCCCCCCCCCCCCCl
inactive: activity change, negative = inhibition [1] 0.518% [at 8.39 µM] | activity change, negative = cytotoxicity [2] -0.0193% [at 8.39 µM] | activation [3] -0.486% [at 8.39 µM] | activity change, negative = inhibition [4] 7.9% [at 8.39 µM] | activity change, negative = cytotoxicity [5] -19.4% [at 8.39 µM] | activity change, negative = cytotoxicity [6] -1.64% [at 8.39 µM] | activity change, negative = cytotoxicity [8] 3.73% [at 6.97 µM] | activation [10] 1.95% [at 6.97 µM] | activity, negative = inhibition [9] 0.326% [at 4.65 µM]

C=CC(=O)OCCCCCCCCCC
inactive: Potency [1] | Potency [2] | Potency [3] | Potency [4] | Potency [5] | Potency [6] | outcome [8] | outcome [9]

COc1ccc(C(=O)Nc2ccccc2)cc1[N+](=O)[O-]
active: Potency [4] 54.9 µM
inactive: Potency [1] | Potency [2] | Potency [3] | Potency [5] | Potency [6] | outcome [7] | outcome [8] | outcome [9]

O=C(O)c1ccccc1[N+](=O)[O-]
inactive: Potency [1] | Potency [2] | Potency [3] | Potency [4] | Potency [5] | outcome [7] | outcome [8] | outcome [10] | outcome [9]

CC(=O)Nc1ccn(C2COC(COC(=O)c3ccccc3)O2)c(=O)n1 (stereo not drawn)
inactive: Potency [1] | Potency [2] | Potency [3] | Potency [4] | Potency [5] | Potency [6] | outcome [8] | outcome [9]

CCN(CCCCOC(=O)c1ccc(OC)c(OC)c1)C(C)Cc1ccc(OC)cc1 (stereo not drawn)
active: Potency [1] 29.8 µM
inactive: Potency [2] | Potency [3] | Potency [4] | Potency [5] | outcome [7] | outcome [8] | outcome [10] | outcome [9]

CCCCCC1CCC(=O)O1 (stereo not drawn)
inactive: Potency [1] | Potency [2] | Potency [3] | Potency [4] | Potency [5] | outcome [7] | outcome [8] | outcome [10] | outcome [9]

O=C1OC(=O)C2CC=CCC12 (stereo not drawn)
inactive: Potency [1] | Potency [2] | Potency [3] | Potency [4] | Potency [5] | outcome [7] | outcome [8] | outcome [10] | outcome [9]

COC=O
inactive: activity change, negative = inhibition [1] 4.44% [at 8.39 µM] | activity change, negative = cytotoxicity [2] -3.92% [at 8.39 µM] | activation [3] 0.0776% [at 8.39 µM] | activity change, negative = inhibition [4] -3.19% [at 8.39 µM] | activity change, negative = cytotoxicity [5] 0.308% [at 8.39 µM] | activity change, negative = cytotoxicity [6] 7.63% [at 8.39 µM] | activity change, negative = cytotoxicity [8] 8.3% [at 6.97 µM] | activation [10] -0.257% [at 6.97 µM] | activity, negative = inhibition [9] 1.15% [at 4.65 µM]

COc1ccc(CN(CCN(C)C)c2ncccn2)cc1
inactive: Potency [1] | Potency [2] | Potency [3] | Potency [4] | Potency [5] | outcome [7] | outcome [8] | outcome [10] | outcome [9]

O=C(Cl)c1ccc(F)c(Cl)c1
inactive: Potency [1] | Potency [2] | Potency [3] | Potency [4] | Potency [5] | outcome [7] | outcome [8] | outcome [10] | outcome [9]

CC(C)=CCC[C@H](C)CCO
inactive: Potency [1] | Potency [2] | Potency [3] | Potency [4] | Potency [5] | outcome [7] | outcome [8] | outcome [10] | outcome [9]

Cc1c(N=C=O)cccc1N=C=O
inactive: Potency [1] | Potency [2] | Potency [3] | Potency [4] | Potency [5] | Potency [6] | outcome [8] | outcome [9]

N#CCCCC(C#N)CCC#N (stereo not drawn)
inactive: Potency [1] | Potency [2] | Potency [3] | Potency [4] | Potency [5] | Potency [6] | outcome [8] | outcome [10]

O=C1C=CCCC1
inactive: Potency [1] | Potency [2] | Potency [3] | Potency [4] | Potency [5] | outcome [7] | outcome [8] | outcome [10]

COc1ccnc2c1CCCCC2S(=O)c1nc2ccccc2[nH]1 (stereo not drawn)
inactive: Potency [1] | Potency [2] | Potency [3] | Potency [4] | Potency [5] | outcome [7] | outcome [8] | outcome [10] | outcome [9]
